Hit rate of the full screen: of about 360,000 compounds, about 8,200 (2.3%) were called active. Many of the other results were omitted from the sample, so actives are more common in it than they were. Values without a mark were called inactive. Cut-off read from the data, not from the text of the source: active = inhibition above about 27%; inactive = the rest.

The target in the test is Fructose-bisphosphate aldolase (Mycobacterium tuberculosis (strain ATCC 25618 / H37Rv)) (UniProt P9WQA3). Description: M. tuberculosis aldolase activity blockers – biochemical, fluorescence, strain H37Rv, primary screen (AID 588726).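 Note: 0% = vehicle and 100% = reference inhibitor.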 The following applies: purified M. tuberculosis FBA, fluorescence read-out, at 1 µM, stronger effect = higher value.
Fructose-bisphosphate aldolase (Mycobacterium tuberculosis (strain ATCC 25618 / H37Rv)), sequence (P9WQA3 whole entry, looked up): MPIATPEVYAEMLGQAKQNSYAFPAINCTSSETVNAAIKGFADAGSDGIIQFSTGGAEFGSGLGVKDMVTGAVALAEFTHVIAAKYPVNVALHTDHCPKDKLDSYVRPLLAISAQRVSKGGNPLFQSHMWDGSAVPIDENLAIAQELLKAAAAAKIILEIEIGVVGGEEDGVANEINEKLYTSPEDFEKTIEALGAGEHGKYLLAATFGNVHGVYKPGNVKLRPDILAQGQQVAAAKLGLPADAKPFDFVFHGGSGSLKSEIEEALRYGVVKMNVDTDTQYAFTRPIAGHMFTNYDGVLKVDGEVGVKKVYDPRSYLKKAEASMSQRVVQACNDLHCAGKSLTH
As usually defined, the inhibition is the drop in the measured response relative to a control, in per cent. Consider `Cc1ccccc1N1CCN(CCCN2C(=O)C3CCCCN3C2=O)CC1` (stereo not drawn), for which the inhibition is 0.31%.
Consider `Cc1ccc(S(=O)(=O)N(C)c2nc3ccccc3n3c(C(C)C)nnc23)cc1`, for which the inhibition was -0.15%.
The value for `CC(C)NC(=S)Nc1cccc2cnccc12` was -1.91%; that for `NS(=O)(=O)c1ccc(CCNC(=O)CNC(=O)Cc2ccccc2)cc1` was 4.09%.
The same measure for `COc1ccc2nc(N3CCN(C(=O)c4ccc([N+](=O)[O-])o4)CC3)sc2c1`: -2.42%; for `COCCCNC(=O)/C(C#N)=C/c1c(N2CCCCCC2)nc2ccccn2c1=O`: 74.5% (active); for `COc1ccc(-c2nc(N)sc2C2(O)C(=O)Nc3c(Br)cc(F)cc32)cc1OC` (stereo not drawn): 5.75%.
Regarding `CC(=O)c1c(OCC(=O)N(C)C2CCCCC2)ccc2c(C)cc(=O)oc12`, the inhibition was 9.58%.
The same measure for `CCN(CC)CCCNC(=O)c1cc(-c2cccc(Cl)c2)on1`: 0%; for `Cc1noc(C)c1CCC(=O)O`: 1.72%.
In the case of `CCOc1ccc(C(=O)CCC(=O)NC2=NCCS2)cc1`, the inhibition was -2.69%.
The same measure for `CC(C)(C)NC(=O)COc1ccc(CNc2ccc3[nH]c(=O)[nH]c3c2)cc1`: 64.6% (active); for `Cc1ccc(Cn2c(C)c3cnn(CC(=O)NCCN4CCOCC4)c(=O)c3c2C)cc1`: -0.73%; for `CC(NC(=O)COc1ccccc1)C(=O)NC1=NCCS1` (stereo not drawn): 2.42%.
The value for `CC1CCCC(NC(=O)c2cc(-c3ccncc3)nc3ccccc23)C1C` (stereo not drawn) was 4%; that for `Cc1ccc(C)c(-n2cc(CN3CCN(C(=O)c4ncn[nH]4)CC3)c(-c3ccccc3)n2)c1` was -1.74%; that for `O=c1onc(-c2cccs2)n1Cc1ccccc1` was 1.37%.
The value for `COc1ccc2c(c1OC)C(=O)N(c1ncn[nH]1)C2` was 31.1% (active); that for `O=C(COc1ccc2oc3c(c2c1)CCCC3)Nc1ccccn1` was 1.77%.
Regarding `Cc1c(Cc2ccccc2)c(=O)oc2cc(OCC(N)=O)ccc12`, the inhibition was 65.5% (active).
The value for `CCc1c(C)c2ccc(OC3CCCCC3=O)cc2oc1=O` (stereo not drawn) was 90.5% (active); that for `CC(C)n1c(CN2CCN(Cc3ccccc3)CC2)nc2ccccc21` was 3.41%; that for `Cn1c(=O)n(C)c(=O)n(CC(=O)N2CCCCC2)c1=O` was -2.14%.
For `CC1CCN(S(=O)(=O)c2ccc3c(ccn3CC(=O)O)c2)CC1`, the inhibition is -0.33%.
The value for `Cc1cc(C(C)(C)C)cc(S(=O)(=O)Nc2ccc(C(=O)O)cc2)c1C` was -1.68%; that for `N#Cc1cnn2cc(CCN3CCOCC3)c(-c3ccc(F)cc3)nc12` was 15.8%.
The value for `O=C(NCCCN1CCOCC1)c1cnn2c(-c3ccccc3)cc(-c3ccccc3)nc12` was 34.3% (active); that for `C=CCn1c(-c2ccc(Cl)cc2)ccc(C#N)c1=O` was 1.41%; that for `Cc1cc(C)cc(Oc2nc3c(C)cccn3c(=O)c2/C=C(\C#N)C(=O)NC2CCS(=O)(=O)C2)c1` (stereo not drawn) was 16.1%.
The value for `Cn1c(CCc2ccccc2)nnc1SCC(N)=O` was -0.79%; that for `FC(F)Oc1ccccc1NC(=S)Nc1cccc(Cl)c1Cl` was -0.26%.
`Cn1c(=O)c(C(=O)Nc2ncccn2)c(O)c2ccccc21`: the inhibition is 7.7%.
The same measure for `O=c1c2ccccc2nc(-c2ccccc2)n1-c1ccccn1`: -4.31%.
For the compound `C=CCn1c(C(C)NC(=O)CC)nc2ccccc21` (stereo not drawn), the inhibition is 3.68%.
The value for `C=CCOc1cccc(CNCc2cccnc2)c1` was -1.51%; that for `COc1ccc(C2NC(=O)c3ccccc3N2)cc1` (stereo not drawn) was 67% (active).
The value for `Cc1ccc2c(Cl)c(C(=O)NCCCn3ccnc3)sc2c1` was -2.28%; that for `COc1ccc(NC(=O)CN(C)C(=O)c2cc(C)oc2C)cc1` was 0.68%.
The same measure for `N#CC(C#N)=CN=c1ccn(Cc2ccc(Cl)cc2Cl)cc1`: -0.58%; for `CCCN(C(=O)CSc1nnnn1C)c1c(N)n(Cc2ccccc2)c(=O)[nH]c1=O`: 9.36%.
Take `CC1CCCCC1NC(=O)c1cn(C)c2ccc(S(=O)(=O)N3CCOCC3)cc2c1=O` (stereo not drawn): the inhibition is -7.99%.
The value for `Cc1nc(-c2ccc(Cl)cc2)sc1C1(C)CC(c2ccc(Br)cc2)=NO1` (stereo not drawn) was -1.45%; that for `CSc1nnc(-c2ccc(C(F)(F)F)cn2)o1` was 7.82%; that for `C[C@@H](C(=O)Nc1ccc2ccccc2c1)[C@@H]1C[C@@]1(C)[C@@H](NC(=O)c1cccnc1)c1ccccc1` was -0.2%.
The same measure for `CC1(C(=O)Nc2cccc3c2CCCC3)CCN1C(=O)CCc1ccc(Cl)cc1Cl` (stereo not drawn): 0%; for `C=CCn1c(CCNC(=O)c2ccccc2F)nnc1SCC(=O)Nc1ccc(OC)cc1`: 43.4% (active); for `S=C(NC1CCCCC1)NN1CCOCC1`: -5.42%.
The value for `CCOc1ccc2nc(C(=O)N3CCCC(C)C3)sc2c1` (stereo not drawn) was 0.22%.
For the compound `Cc1ccc(S(=O)(=O)N(CCCN(C)C)Cc2ccc3c(c2)OCO3)cc1`, the inhibition is 1.83%.
The value for `CC(=O)N1N=C(c2ccncc2)OC1(Cc1ccccc1)Cc1ccccc1` was 46.8% (active); that for `CCN(CC)c1ccc(NC(=O)C2CCC(CNc3c(N4CCCC4)c(=O)c3=O)CC2)c(C)c1` (stereo not drawn) was -0.83%.
The same measure for `CSc1ncnc2c1ncn2CC(=O)C1CCC2C3CCC4=CC(=O)CCC4(C)C3CCC12C` (stereo not drawn): -0.85%; for `Cn1c(=O)c(Sc2ccc(Cl)cc2)c(O)c2ccccc21`: 2%; for `Cc1nonc1C1CCCN1C(=O)c1cc(COc2cccc(C(F)(F)F)c2)on1` (stereo not drawn): -1.66%.
The value for `COc1ccc(-c2nc(CS(=O)CC(=O)NCc3ccccn3)c(C)o2)cc1` (stereo not drawn) was 4.79%.
On to `CCc1cccc2c(=O)c(C(=O)NCCCOC)c[nH]c12`, for which the inhibition is 1.41%.
In the case of `O=C(Nc1cccc(F)c1)c1coc(=O)c(Br)c1`, the inhibition is 171% (active).
The value for `Cn1nnnc1-c1cc(Cl)cc(Cl)c1` was -1.41%; that for `C[C@H](O)[C@@H]1C(=O)N2CCc3ccc(N4CCOCC4)cc3[C@@H]2C[C@@H]1N(C)C(=O)C(C)(C)C` was 7.29%.
The same measure for `CC1(C)OC(=O)C(=CNC(CO)C(=O)O)C(=O)O1` (stereo not drawn): -1.2%.
The same measure for `COc1ccc(OC)c2[nH]c(=O)c(CCNC(=O)C(=O)c3c[nH]c4ccccc34)cc12`: -5.42%; for `CCCNC(=O)N1CCC(c2ccc3c(c2)OCO3)CC1`: 0.5%; for `Cc1nc2ccc(NC(=O)C3CCCCC3)cc2s1`: 2.5%.
With `CCC(C)NCC(=O)Nc1ccc([N+](=O)[O-])cc1C(=O)Nc1ccccc1F` (stereo not drawn), the inhibition was -4.2%.
The same measure for `CCCNC(=O)NC(=O)COC(=O)CC(NC(N)=O)c1ccc(Cl)cc1` (stereo not drawn): -6.17%; for `COc1ccccc1C(=O)NCC(=O)NCCSc1ccc(Br)cc1`: -1.16%.
In the case of `CC(=O)NCCC(=O)Nc1nc(C)c(Cc2ccc3c(c2)OCO3)s1`, the inhibition was -0.89%.
The value for `COc1ccc(OC)c(-c2c(=O)n(OCc3ccccc3Br)c3ccccc3[n+]2[O-])c1` was -1.19%; that for `CC(C)c1ccc(/C=C/C(=O)NCCCN2CCOCC2)cc1` was 0.72%.
In the case of `O=C(CSc1ncnc2c1oc1ccccc12)NC1CCCC1`, the inhibition is -1.09%.
The value for `Cc1nn(Cc2ccccc2)c(C)c1C(=O)NCCCN1CCCC1=O` was -1.19%; that for `CCOc1ccc(S(=O)(=O)NCCC(=O)NCC2CCCO2)cc1` (stereo not drawn) was -1.07%.
Take `Cn1c(=O)c2c(SCC(=O)NCC3CCCO3)nc(CC(C)(C)C)nc2n(C)c1=O` (stereo not drawn): the inhibition is -0.73%.
The same measure for `O=C(c1cc(-c2ccc(Cl)s2)nc2ccccc12)N1CCOCC1`: 93.6% (active); for `Cc1nc2ccccc2n1CC(O)c1ccccc1` (stereo not drawn): -0.66%; for `Cc1noc(C)c1S(=O)(=O)N(C)C[C@H]1Oc2c(NC(=O)Nc3ccc4c(c3)OCO4)cccc2C(=O)N([C@H](C)CO)C[C@@H]1C`: -0.42%.
For `CC1CCCCN1C(=O)CCS(=O)(=O)Cc1ccccc1` (stereo not drawn), the inhibition was -0.22%.
As for `COc1ccc(CNC(=O)c2ccc3oc(C(C)C)nc3c2)cc1`, the inhibition is 0.16%.
The same measure for `CCOc1c2ccc(C(=O)NCc3ccc4c(c3)OCO4)cc2nn1C`: 50.2% (active); for `Cc1ccccc1NC(=O)COc1cccc2c1CCNC2=O`: 0.77%.
In the case of `Cc1cc(C(=O)NC2CCN(Cc3ccccc3)CC2)n[nH]1`, the inhibition is 0.08%.
Regarding `COc1ccc(S(=O)(=O)Nc2cccc3c2O[C@H](CN(C)S(=O)(=O)c2ccc(OC)cc2)[C@@H](C)CN([C@H](C)CO)C3=O)cc1`, the inhibition was 0.3%.
Take `O=C(c1ccccc1Cl)N(Cc1ccccc1F)N1C(=O)CCCC1=O`: the inhibition was -2.23%.
The value for `Cc1c(C)c2cc3c4c(oc3c(C)c2oc1=O)CCCC4` was 2.57%.
The value for `COc1cc2c(cc1OC)C1C(=O)c3cc(OS(C)(=O)=O)c(OC)cc3C1N(C)C2=O` (stereo not drawn) was 3.73%; that for `Cc1cccc(NC(=O)c2sc3nc(N4CCOCC4)c4c(c3c2N)CCCC4)c1` was 39.1% (active); that for `O=C(CN1C(=O)c2cccc3cccc1c23)Nc1ccccc1` was 1.33%.
Take `COc1ccc(-c2nn(-c3ccccc3)cc2CN2CCCO2)c(F)c1`: the inhibition is -2.2%.
On to `COc1ccc(C(=O)Cn2nnc(-c3ccc(N4CCOCC4)cc3)n2)cc1OC`, for which the inhibition was -1.43%.
The value for `CC1=NN(C(=O)c2ccc(Br)cc2)C(O)(c2ccccc2)C1` (stereo not drawn) was -1.19%.
With `Cc1cc(NC(=O)/C=C/C(=O)N(CC(=O)NC2CCCC2)c2ccc(F)cc2)no1`, the inhibition is -1.71%.
The value for `CSCCNC(=O)c1ccc2nc(Cc3ccccc3F)oc2c1` was 3.27%.
The value for `O=C(NCCc1ccccc1)c1ccc2c(c1)N(Cc1ccccc1)CCS2` was 43.6% (active).

The values are drawn from PubChem BioAssay AID588726 (The Scripps Research Institute Molecular Screening Center, 2011).
